This passage reports Potency results from PubChem BioAssay AID504339 (National Center for Advancing Translational Sciences (NCATS), 2011).

The campaign covered roughly 390,000 compounds. About 17,000 (4.4%) were called active. Where a call stands in place of a potency, no number is given. About 8% were inconclusive and are not listed. This is one part of a sample in which actives are shown more often than they occur. Calls follow the shape of the dose curve; as a rule, active = well fitted inhibition curve with a large enough effect; inconclusive = small, poorly fitted or top-dose-only effect; inactive = no such curve, though single readings can be large or run the other way.
Potency is read from the fitted curve at half-maximal effect.

Chain of Lysine-specific demethylase 4A (Homo sapiens) (O75164 whole entry, looked up, the tested form may be a part): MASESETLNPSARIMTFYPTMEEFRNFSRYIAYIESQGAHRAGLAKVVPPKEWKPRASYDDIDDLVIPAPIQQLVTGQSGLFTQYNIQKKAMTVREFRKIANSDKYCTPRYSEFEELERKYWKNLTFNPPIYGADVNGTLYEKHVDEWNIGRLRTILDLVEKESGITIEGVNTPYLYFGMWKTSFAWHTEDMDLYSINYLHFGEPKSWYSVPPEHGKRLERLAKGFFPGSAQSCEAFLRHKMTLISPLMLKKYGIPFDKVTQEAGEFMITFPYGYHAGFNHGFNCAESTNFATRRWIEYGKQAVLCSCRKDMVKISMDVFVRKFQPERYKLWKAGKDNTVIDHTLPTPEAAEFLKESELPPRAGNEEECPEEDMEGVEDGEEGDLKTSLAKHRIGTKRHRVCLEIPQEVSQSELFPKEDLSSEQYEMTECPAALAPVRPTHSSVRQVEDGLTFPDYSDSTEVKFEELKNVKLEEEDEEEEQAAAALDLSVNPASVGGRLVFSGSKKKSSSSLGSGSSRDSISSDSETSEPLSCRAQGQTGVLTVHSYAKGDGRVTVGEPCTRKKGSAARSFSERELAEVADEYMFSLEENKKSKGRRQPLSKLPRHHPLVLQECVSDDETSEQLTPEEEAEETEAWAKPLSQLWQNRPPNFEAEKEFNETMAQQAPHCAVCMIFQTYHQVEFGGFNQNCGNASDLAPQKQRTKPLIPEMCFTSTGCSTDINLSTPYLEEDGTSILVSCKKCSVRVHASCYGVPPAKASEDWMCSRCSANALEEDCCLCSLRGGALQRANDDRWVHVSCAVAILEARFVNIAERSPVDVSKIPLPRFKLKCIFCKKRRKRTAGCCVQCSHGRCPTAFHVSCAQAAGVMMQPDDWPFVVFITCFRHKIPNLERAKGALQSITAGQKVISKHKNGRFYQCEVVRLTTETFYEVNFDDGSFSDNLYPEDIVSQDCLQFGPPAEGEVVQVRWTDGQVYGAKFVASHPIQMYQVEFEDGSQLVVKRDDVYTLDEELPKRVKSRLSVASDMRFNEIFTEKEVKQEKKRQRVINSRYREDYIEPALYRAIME

This assay concerns the target Lysine-specific demethylase 4A (Homo sapiens) (UniProt O75164). Kind of assay: qHTS Assay for Inhibitors of JMJD2A-Tudor Domain. Also: nearly all actives have a fitted effect of over 50% in size. The conditions noted are these: AlphaScreen JMJD2A-Tudor / H3K4me3 peptide binding; series mostly up to 114 µM. Background: In qHTS, concentration-response curves come from the screen itself.
Turning to `COc1ccc(-c2noc(CSc3nnc(-c4ccccc4)n3-c3ccc(F)cc3)n2)c(OC)c1`, the Potency entry is “inactive”.

As for `O=C(NCCCN1CCOCC1)c1cc(-c2ccccc2F)no1`, the Potency entry is “inactive”.

Consider `Cc1cc(NC(=O)c2cccc(Cl)c2)ccc1-c1cc2ccccc2oc1=O`, for which the Potency entry is “inactive”.

On to `CCC1CCCCN1C(=S)Nc1ccc(SC(F)F)cc1` (stereo unspecified), for which the Potency entry was “inactive”.

For the molecule `COc1ccc(OCc2n[nH]c(=S)n2N)cc1`, the Potency was 3.98 µM (active).

With `Cc1cc(C)c(OCC(=O)N(Cc2cccs2)C2CCS(=O)(=O)C2)c(C)c1` (stereo unspecified), the Potency result was “inactive”.

In the case of `COc1ccc(OCC(=O)Nc2nnc(-c3ccco3)s2)cc1`, the Potency is 79.4 µM (active).

Consider `COc1ccc(-c2c(-c3cc(OC)cc(OC)c3)n(C)c3ccc(-c4ccn[nH]4)cc23)cc1`, for which the Potency is 22.4 µM (active).

Consider `CCOc1ccccc1CNC(=O)c1cnc2c(-c3ccc(OCC)c(OCC)c3)c(C)nn2c1C`, for which the Potency entry was “inactive”.

As for `CCOC(=O)c1ccc2[nH]c(C)c(CN3CCN(C)CC3)c(=O)c2c1`, the Potency result was “inactive”.

`CC(CN1CCOCC1)c1ccccc1` (stereo unspecified): the Potency result was “inactive”.

`COc1cccc(-n2c(=S)sc3c(=O)n(-c4ccccc4C)c(SCC(=O)O)nc32)c1`: the Potency entry was “inactive”.

On to `Cc1c(C)c(C)c(S(=O)(=O)NCCc2ccccn2)c(C)c1C`, for which the Potency entry is “inactive”.

For `Cc1ccnc2nc(C(=O)Nc3nnc(-c4ccccc4)o3)nn12`, the Potency result is “inactive”.

In the case of `O=C(CSc1nc2c(c(=O)[nH]1)CN(Cc1ccc(F)cc1)CC2)Nc1ccccc1Cl`, the Potency entry was “inactive”.

For the molecule `Clc1cccc(Cl)c1OCCOCCNCc1ccccc1`, the Potency is 20 µM (active).

Consider `CCN(CC)CCNC(=O)Cn1cnc2sc(C)c(S(=O)(=O)N3CCOCC3)c2c1=O`, for which the Potency entry was “inactive”.

Regarding `CC(C)C(=O)Nc1nc2c(s1)CC(C(C)(C)C)CC2` (stereo unspecified), the Potency result is “inactive”.

Take `CCCC(=O)N1CCN(c2nc3c(OC)ccc(C)c3s2)CC1`: the Potency entry is “inactive”.

Turning to `COc1ccccc1CNC(=O)CCCCn1c(=O)c2ccccc2n(CC(=O)Nc2cc(Cl)ccc2C)c1=O`, the Potency entry was “inactive”.

As for `COc1ccc(CNC(=O)c2ccc3c(c2)nc2n3CCOC2)c(OC)c1`, the Potency result is “inactive”.

For the molecule `Cc1ccc(S(=O)(=O)n2nc(C)c(S(=O)(=O)N3CCCCCC3)c2C)cc1`, the Potency result is “inactive”.

`CC1CCCN(Cc2c(O)ccc3c(=O)c(Oc4ccc(C(C)(C)C)cc4)c(C(F)(F)F)oc23)C1` (stereo unspecified): the Potency result was “inactive”.

With `Cc1cc(N2CCN(c3cccc(C(F)(F)F)c3)CC2)n2nc(-c3ccccc3)nc2n1`, the Potency entry was “inactive”.

Consider `Cc1c(C(=O)Nc2cccc(Cl)c2)oc2ccc(S(=O)(=O)N3CCOCC3)cc12`, for which the Potency entry is “inactive”.

Consider `COc1cc(Cl)ccc1Nc1ncc(C(=O)N2CCN(c3ccccc3OC)CC2)c2ccccc12`, for which the Potency entry was “inactive”.

On to `CCN(c1ccccc1)S(=O)(=O)c1ccc2[nH]c(=O)[nH]c2c1`, for which the Potency was 56.2 µM (active).

For the molecule `Nn1c(SCC(=O)Nc2nccs2)nncc1=O`, the Potency was 28.2 µM (active).

For the molecule `CCCCCn1c(=O)[nH]c2cc(C(=O)Nc3ccc(F)cc3)ccc2c1=O`, the Potency entry is “inactive”.

For the molecule `N#Cc1c(-c2ccc(Cl)cc2)c2c([nH]c1=S)CCCC2`, the Potency result was “inactive”.

On to `COc1ccc(C2=NC3(CCCCC3)N(CC(=O)Nc3ccc(C(C)C)cc3)C2=O)cc1`, for which the Potency entry was “inactive”.

Turning to `COc1ccc(-c2nnc(SCC(=O)NC3CCCCC3)o2)cc1OC`, the Potency result is “inactive”.

Turning to `Cc1cc(C)cc(NS(=O)(=O)c2ccc3[nH]cc(C(=O)N4CCCCC4)c(=O)c3c2)c1`, the Potency entry was “inactive”.

Regarding `Cc1ccc2c(c1)C1CN(C)CCC1N2S(=O)(=O)c1cccc(F)c1` (stereo unspecified), the Potency result was “inactive”.

Consider `CCc1cc2c(cc3c(=O)n(CC(=O)NCCc4ccc(OC)c(OC)c4)ncn32)s1`, for which the Potency was 89.1 µM (active).

On to `CCOc1ccc2nc(/N=C/c3nc(-c4ccccc4)oc3O)sc2c1`, for which the Potency result is “inactive”.

On to `Cc1ccc(Cl)cc1N1CCN(C(=O)C2CCC(CNS(=O)(=O)c3cccs3)CC2)CC1` (stereo unspecified), for which the Potency entry was “inactive”.

Regarding `CCN(CC)CCOCCOc1ccc(Cl)c2ccccc12`, the Potency is 25.1 µM (active).

With `C=Cc1ccc(Cn2c(C(=O)O)c(CNC3CCCC3)c3ccc(C)cc32)cc1`, the Potency result was “inactive”.

Regarding `COc1c(Cl)cc(C(=O)N(Cc2ccccc2F)C2CCS(=O)(=O)C2)cc1Cl` (stereo unspecified), the Potency entry is “inactive”.

Turning to `CCc1cccc(C)c1Nc1c(-c2ccc(N(C)C)cc2)nc2ncccn12`, the Potency is 35.5 µM (active).

On to `Cc1ccc(Cc2nc3ccccc3nc2SCC(=O)Nc2cccc(C(F)(F)F)c2)cc1`, for which the Potency entry is “inactive”.

In the case of `Cc1ccc2onc(CC(=O)N3CCN(c4ccc(Cl)cc4)CC3)c2c1`, the Potency entry is “inactive”.

In the case of `CCOC(=O)c1c(S(=O)(=O)N2CCCC(C(=O)NCc3cccc(C)c3)C2)c(C)n(C)c1C` (stereo unspecified), the Potency result was “inactive”.

For `O=C(c1cccnc1)N(c1cc2sc(=O)oc2c2ccccc12)S(=O)(=O)c1ccccc1`, the Potency was 25.1 µM (active).

Consider `COc1ccc(C(=O)NC(C)CCc2ccccc2)c(OC)c1` (stereo unspecified), for which the Potency result was “inactive”.

Take `CCN(CC(=O)NC1CCS(=O)(=O)C1)c1nc(-c2cccnc2)nc2ccccc12` (stereo unspecified): the Potency entry was “inactive”.

Take `CCc1nnc(SCC(=O)Nc2cc(OC)ccc2OC)nc1CC`: the Potency entry was “inactive”.

As to `O=c1[nH]n2c(=O)c3c([nH]c2c1N=Nc1ccccc1)CCC3`, the Potency is 50.1 µM (active).

In the case of `Cc1ccc(OCC(=O)OCc2cc(=O)n3nc(C4CC4)sc3n2)cc1`, the Potency entry is “inactive”.

`COc1ccc(C2Nc3ccccc3C(=O)N2Cc2ccc(CNC(=O)CO)cc2)cc1COc1ccc(NC(C)=O)cc1` (stereo unspecified): the Potency is 79.4 µM (active).

For the molecule `CCOc1ccccc1NC(=S)N1CCN(c2cccc(C)c2C)CC1`, the Potency result was “inactive”.

Consider `COc1ccc(-c2nnc(SCC(=O)Nc3ccccc3C)o2)cc1OC`, for which the Potency entry was “inactive”.

In the case of `C/C=C/c1ccc(OCC(=O)NNC(=O)CN(C)S(=O)(=O)c2ccc(C)cc2)c(OC)c1`, the Potency result is “inactive”.

On to `CCc1ccc(C(=O)CC2(O)C(=O)N(CCc3ccccc3)c3ccc(Br)cc32)cc1` (stereo unspecified), for which the Potency result was “inactive”.

On to `Cc1ccc(C)c(NC(=S)NNC(=S)Nc2ccc(C(C)C)cc2)c1`, for which the Potency was 56.2 µM (active).

Consider `Cc1ccccc1NC(=O)Cn1c(=O)n(CC2CCC(C(=O)NCCc3ccccc3)CC2)c(=O)c2ccccc21` (stereo unspecified), for which the Potency entry is “inactive”.

As for `NS(=O)(=O)c1ccc(NC(=O)COc2ccc(S(=O)(=O)NC3CCCCC3)cc2)cc1`, the Potency result was “inactive”.

For `COC(=O)c1ccc(COc2ccc(/C=N/NC(=O)C(=O)Nc3ccc(OC)cc3)cc2OC)o1`, the Potency entry was “inactive”.

Regarding `O=C(CSc1nc(=O)[nH]c2c1CCCC2)Nc1cc(C(F)(F)F)ccc1Cl`, the Potency result was “inactive”.

With `CCOc1ccc(OCC)c(Nc2nc3ccccc3n3nnnc23)c1`, the Potency entry was “inactive”.

On to `COc1ccc(CCNC(=O)CCCn2c(=O)c3ccccc3n(Cc3ccc(F)cc3Cl)c2=O)cc1OC`, for which the Potency entry is “inactive”.

Consider `CC1Cc2cc(S(=O)(=O)CCC(=O)Nc3ccc(F)c(Cl)c3)ccc2N1C(=O)C1CC1` (stereo unspecified), for which the Potency entry was “inactive”.

For `CC(O)CNCCOc1cccc(Oc2ccccc2)c1` (stereo unspecified), the Potency is 3.55 µM (active).

On to `CCOc1ccc(CNC(=O)CCc2c(C)nn(-c3ccc(N4CCCCC4)nn3)c2C)cc1`, for which the Potency entry was “inactive”.

With `CCCCOc1ccc(CNC(=O)c2ccc3c(c2)N(C)C(=O)C2CCCCN32)cc1` (stereo unspecified), the Potency result was “inactive”.

In the case of `Nc1ccn(C2CC(O)C(CO)O2)c(=O)n1` (stereo unspecified), the Potency entry is “inactive”.

For `CCc1ccc2oc(-c3ccc(C)c(NC(=O)/C=C/c4ccco4)c3)nc2c1`, the Potency entry is “inactive”.

On to `Cc1nnc(SCc2cc(=O)c3cc(F)ccc3[nH]2)n1C`, for which the Potency entry is “inactive”.

As for `Cc1cc(Br)ccc1NC(=S)NC1CCCC1`, the Potency result was “inactive”.

On to `Cc1cc(C)n(-c2ccc(NC(=O)C3CCCCN3C(=O)c3cccs3)cc2)n1` (stereo unspecified), for which the Potency result is “inactive”.

Regarding `CCOc1cc(C=NNC(=O)CCCC(=O)NN=Cc2ccc(O)c(OCC)c2)ccc1O`, the Potency result was “inactive”.

Regarding `CCOC(=O)c1c(NC(=O)CSc2nnc(CN3CCOCC3)n2C)sc2c1CCCC2`, the Potency entry is “inactive”.

On to `CN(C)c1cc[n+](Cc2ccccc2)cc1`, for which the Potency result was “inactive”.

As for `Fc1ccc(CN2CCc3nc(Nc4ccccc4)ncc3C2)cc1F`, the Potency result was “inactive”.

As for `Cc1ccc(OCC(=O)OCc2cc(=O)n3nc(C4CC4)sc3n2)cc1C`, the Potency result was “inactive”.

Turning to `CCCc1nn2c(=O)cc(COC(=O)c3ccc(NC(=O)C(C)Oc4ccccc4)cc3)nc2s1` (stereo unspecified), the Potency result was “inactive”.

For `COc1ccccc1CNc1ccc(-c2nc(-c3ccccc3C)no2)cc1[N+](=O)[O-]`, the Potency result is “inactive”.

In the case of `COc1cnc(-c2ccccn2)nc1Oc1ccc(C(C)(C)C)cc1`, the Potency is 31.6 µM (active).

For `Cc1ccc(C(=O)CC2(O)C(=O)N(CCc3ccccc3)c3ccc(Br)cc32)cc1` (stereo unspecified), the Potency entry was “inactive”.

As to `COc1cc(/C=C/C(=O)OCC(=O)c2ccccc2)cc(OC)c1OC`, the Potency entry is “inactive”.

As to `COc1cccc2c(O)cc(=O)n(C)c12`, the Potency result was “inactive”.

Consider `O=C(CSc1nc(Nc2ccc(F)c(F)c2)c2ccccc2n1)c1ccc(Cl)cc1`, for which the Potency result is “inactive”.

Consider `COc1cc(OC)c2c(c1C(CCN1CCCCC1)c1ccc(N(C)C)cc1)OC(=O)CC2c1ccc(N(C)C)cc1` (stereo unspecified), for which the Potency is 35.5 µM (active).

Regarding `Cn1c(COc2ccc(Cl)cc2)nc2ccccc2c1=O`, the Potency is 28.2 µM (active).

In the case of `CCCCOc1ccc(Cn2c(=O)oc3ccc(C)cc32)cc1OC`, the Potency result is “inactive”.

With `CC(=O)Nc1cccc(/C(C)=N/NC(=O)c2c(-c3ccccc3Cl)noc2C)c1`, the Potency entry was “inactive”.

On to `COc1ccc(NC(=O)NCc2ccc3c(c2)OCO3)c(OC)c1`, for which the Potency result was “inactive”.

With `O=C(CN1CCCCCC1)Nc1c(Cl)cc(Cl)cc1Cl`, the Potency entry is “inactive”.

In the case of `Cc1nn(CC(=O)N2CCN(c3cccc(C(F)(F)F)c3)CC2)c(=O)c2cc3sccc3n12`, the Potency result was “inactive”.

Turning to `O=C(Nc1ccc(S(=O)(=O)Nc2ccccn2)cc1)c1ccccc1`, the Potency entry was “inactive”.

As for `CC(=O)N1c2ccc(S(=O)(=O)N(C)CC(=O)N(C)Cc3ccccc3)cc2CC1C` (stereo unspecified), the Potency entry is “inactive”.

In the case of `CC1CCN(CC(=O)Nc2nccs2)CC1`, the Potency entry is “inactive”.

Regarding `Cn1c(=O)c2c(SCC(=O)NCC3CCCO3)nc(-c3ccccc3F)nc2n(C)c1=O` (stereo unspecified), the Potency entry is “inactive”.

Turning to `O=c1cc(CO)oc(C(Nc2cccc(C(F)(F)F)c2)c2ccccn2)c1O` (stereo unspecified), the Potency was 56.2 µM (active).

For `Cc1ccc2nc(COc3ccccc3NC(=O)Nc3ccc(F)c(Cl)c3)cc(=O)n2c1`, the Potency result was “inactive”.
